Experimental data from PubChem BioAssay (EPA / NIEHS).
Records with an inconclusive call do not appear. Active and inactive are the calls of the source. The calls were made as follows, unless noted: active = hit-call score of the fitted dose curve at least 0.9, where 1 is the maximum; inconclusive = response in the unintended direction; inactive = score below 0.9.

What was measured:
[1] = TOX21_TRB_BLA_Agonist_Followup_viability: Viability Assessment in the Tox21 Thyroid Hormone Receptor beta Agonism Beta-lactamase (BLA) Follow-Up Assay (AID 2283956)
Summary of the method: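 Viability was read as CellTiter-Glo luminescence in the same wells as the TRb-bla agonist read-out. HEK293T GAL4-TRb LBD cells were treated for 18 h (37C, 5% CO2) at 11 concentrations in triplicate. Fits were bidirectional versus DMSO baseline.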

[2] = CCTE_Harrill_HTTr_Viability_MCF7: CCTE's 6-hour Cell Viability Assessment for the High-Throughput Transcriptomics (HTTr) Platform, in MCF-7 cells cultured in DMEM + 10% fetal bovine serum, Harrill Lab (AID 2284010; active = hit-call score of the fitted dose curve at least 0.9, where 1 is the maximum; inactive = score below 0.9)
Summary of the method: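 Eight-point concentration series, six-hour exposure. Propidium iodide exclusion imaged to assess membrane integrity as a cytotoxicity readout; bidirectional fitting was done with DMSO as negative control and activity baseline.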

[3] = CCTE_Harrill_HTTr_Apoptosis_MCF7: CCTE's 6-hour Apoptosis Assessment for the High-Throughput Transcriptomics (HTTr) Platform, in MCF-7 cells cultured in DMEM + 10% fetal bovine serum, Harrill Lab (AID 2284011; active = hit-call score of the fitted dose curve at least 0.9, where 1 is the maximum; inactive = score below 0.9)
Summary of the method: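 MCF-7 cells in DMEM + 10% FBS exposed 6 h to chemicals over an eight-point dilution series. Caspase-3/7 activation imaged by high-content CellEvent Green staining; fitted bidirectionally versus DMSO.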

[4] = CCTE_Harrill_HTTr_CellCount_MCF7: CCTE's Cell Proliferation Assessment for the High-Throughput Transcriptomics (HTTr) Platform, Harrill Lab (AID 2284012);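 also: count of Hoechst-stained nuclei per well by high-content imaging in MCF-7 cells; cells exposed to compound for six hours; intended direction is loss of nuclei count meaning fewer cells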
Summary of the method: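 For this full-screen endpoint, MCF-7 cultures received eight compound dilutions for six hours. Well nuclei counts from Hoechst imaging were analyzed relative to DMSO.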

[5] = molecular target: Nucleoli Translocation, AR (gene 367) (UniProt P10275); assay: UPITT_HCI_U2OS_AR_TIF2_Nucleoli_Antagonist: University of Pittsburgh U2OS Androgen Receptor-Transcriptional Intermediary Factor 2 (AR-TIF2) Antagonism High Content Imaging Assay for Nucleoli Translocation (AID 2283997)
Sequence of Nucleoli Translocation, AR (gene 367) (P10275 whole entry, looked up): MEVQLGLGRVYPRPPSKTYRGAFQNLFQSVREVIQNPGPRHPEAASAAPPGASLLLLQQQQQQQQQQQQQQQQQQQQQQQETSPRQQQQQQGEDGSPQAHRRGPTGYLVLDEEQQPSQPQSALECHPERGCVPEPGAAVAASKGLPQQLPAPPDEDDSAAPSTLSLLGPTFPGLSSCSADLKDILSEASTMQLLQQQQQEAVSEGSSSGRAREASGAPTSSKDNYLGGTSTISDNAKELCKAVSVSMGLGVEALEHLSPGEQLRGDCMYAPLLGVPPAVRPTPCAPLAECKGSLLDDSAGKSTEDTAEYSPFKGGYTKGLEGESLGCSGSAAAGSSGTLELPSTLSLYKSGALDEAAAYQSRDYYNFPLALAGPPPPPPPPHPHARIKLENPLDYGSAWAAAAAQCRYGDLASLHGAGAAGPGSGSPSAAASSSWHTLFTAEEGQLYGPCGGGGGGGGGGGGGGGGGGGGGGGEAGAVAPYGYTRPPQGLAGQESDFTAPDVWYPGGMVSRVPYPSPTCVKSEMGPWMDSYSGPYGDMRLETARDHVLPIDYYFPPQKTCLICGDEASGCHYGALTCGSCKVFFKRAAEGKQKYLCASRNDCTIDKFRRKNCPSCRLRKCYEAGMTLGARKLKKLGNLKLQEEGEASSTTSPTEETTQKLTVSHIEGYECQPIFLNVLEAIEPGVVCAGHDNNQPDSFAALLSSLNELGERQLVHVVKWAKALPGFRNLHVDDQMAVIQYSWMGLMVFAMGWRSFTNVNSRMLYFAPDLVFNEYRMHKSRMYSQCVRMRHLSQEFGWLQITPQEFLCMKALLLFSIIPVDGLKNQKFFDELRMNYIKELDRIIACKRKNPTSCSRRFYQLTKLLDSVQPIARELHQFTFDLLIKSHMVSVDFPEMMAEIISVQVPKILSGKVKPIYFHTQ
Summary of the method: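 An antagonist-mode imaging screen: engineered U2OS (AR-RFP, TIF2-GFP) exposed to 20 uM compound, 0.2% DMSO. Activity reflects nucleolar red fluorescence change relative to DHT baseline.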

[6] = molecular target: Nucleoli Translocation, AR (gene 367) (UniProt P10275); assay: UPITT_HCI_U2OS_AR_TIF2_Nucleoli_Agonist: University of Pittsburgh U2OS Androgen Receptor-Transcriptional Intermediary Factor 2 (AR-TIF2) Agonism High Content Imaging Assay for Nucleoli Translocation (AID 2283998)
Summary of the method: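 U2OS cells expressing RFP-tagged human AR and GFP-tagged TIF2; red fluorescence in nucleoli quantified by high-content imaging. Primary screen at 20 uM final (0.2% DMSO); concentration-response 0.195–50 uM (0.5% DMSO), fitted upward versus DMSO.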

[7] = molecular target: Ratio of Nucleoli Translocation and Cytoplasm, AR (gene 367) (UniProt P10275); assay: UPITT_HCI_U2OS_AR_TIF2_Nucleoli_Cytoplasm_Ratio_Antagonist: University of Pittsburgh U2OS Androgen Receptor-Transcriptional Intermediary Factor 2 (AR-TIF2) Antagonism High Content Imaging Assay for Ratio of Nucleoli Translocation and Cytoplasm (AID 2283999);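 also: antagonists lower the DHT-driven ratio of nucleolar to cytoplasmic red signal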
Sequence of Ratio of Nucleoli Translocation and Cytoplasm, AR (gene 367) (P10275 whole entry, looked up): as above
Summary of the method: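 This antagonist-mode endpoint tracks AR-RFP localisation, the nucleolus-to-cytoplasm intensity ratio, in TIF2-GFP-coexpressing U2OS cells. DMSO stays at or below 0.5%; testing spans 20 uM single-dose and 0.195–50 uM series, with DHT setting the activity baseline.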

[8] = molecular target: Ratio of Nucleoli Translocation and Cytoplasm, AR (gene 367) (UniProt P10275); assay: UPITT_HCI_U2OS_AR_TIF2_Nucleoli_Cytoplasm_Ratio_Agonist: University of Pittsburgh U2OS Androgen Receptor-Transcriptional Intermediary Factor 2 (AR-TIF2) Agonism High Content Imaging Assay for Ratio of Nucleoli Translocation and Cytoplasm (AID 2284000);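 also: hits raise the red nucleolar to cytoplasm ratio above vehicle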
Summary of the method: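 Primary screen at 20 uM final (0.2% DMSO), then triplicate confirmation and dose-response from 0.195 to 50 uM final (0.5% DMSO). Cells: U2OS with AR-RFP and TIF2-GFP. Endpoint is the nucleoli/cytoplasm red-fluorescence ratio, gain-of-signal vs DMSO.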

Measured: outcome

Cc1cc(-n2c(=O)[nH]c(=O)n(C)c2=O)ccc1Oc1ccc(S(=O)(=O)C(F)(F)F)cc1
inactive: [1]

CCCCOC(=O)N(C)SN(C)C(=O)Oc1cccc2c1OC(C)(C)C2
inactive: [2] | [3] | [4]

COP(=S)(OC)SCC(=O)N(C)C=O
inactive: [5] | [6] | [7] | [8] | [2] | [3] | [4]

[Cl-].[Cl-].[Cl-].[Gd+3]
inactive: [2]
